# Assay results published in the supplement of paper PMC11732987, “Enantioselective OTUD7B fragment discovery through chemoproteomics screening and high-throughput optimisation” (Communications Chemistry, 2025).
# Unmarked numbers belong to inactive results.
# What was measured:
# Assay in all cases: log2 ratio of Biotin-Ahx-Ub-VS probe labelling (fragment/DMSO); higher = less target engagement (more negative = stronger competition), active = hit call of the paper (q ≤ 0.05, log2 ratio ≤ -1)
# Conditions in all cases: compound concentration: 200 uM; treatment time: 3 h
# USP19 = biological target: T1, USP19 (UniProt O94966)
# T1 sequence (whole entry): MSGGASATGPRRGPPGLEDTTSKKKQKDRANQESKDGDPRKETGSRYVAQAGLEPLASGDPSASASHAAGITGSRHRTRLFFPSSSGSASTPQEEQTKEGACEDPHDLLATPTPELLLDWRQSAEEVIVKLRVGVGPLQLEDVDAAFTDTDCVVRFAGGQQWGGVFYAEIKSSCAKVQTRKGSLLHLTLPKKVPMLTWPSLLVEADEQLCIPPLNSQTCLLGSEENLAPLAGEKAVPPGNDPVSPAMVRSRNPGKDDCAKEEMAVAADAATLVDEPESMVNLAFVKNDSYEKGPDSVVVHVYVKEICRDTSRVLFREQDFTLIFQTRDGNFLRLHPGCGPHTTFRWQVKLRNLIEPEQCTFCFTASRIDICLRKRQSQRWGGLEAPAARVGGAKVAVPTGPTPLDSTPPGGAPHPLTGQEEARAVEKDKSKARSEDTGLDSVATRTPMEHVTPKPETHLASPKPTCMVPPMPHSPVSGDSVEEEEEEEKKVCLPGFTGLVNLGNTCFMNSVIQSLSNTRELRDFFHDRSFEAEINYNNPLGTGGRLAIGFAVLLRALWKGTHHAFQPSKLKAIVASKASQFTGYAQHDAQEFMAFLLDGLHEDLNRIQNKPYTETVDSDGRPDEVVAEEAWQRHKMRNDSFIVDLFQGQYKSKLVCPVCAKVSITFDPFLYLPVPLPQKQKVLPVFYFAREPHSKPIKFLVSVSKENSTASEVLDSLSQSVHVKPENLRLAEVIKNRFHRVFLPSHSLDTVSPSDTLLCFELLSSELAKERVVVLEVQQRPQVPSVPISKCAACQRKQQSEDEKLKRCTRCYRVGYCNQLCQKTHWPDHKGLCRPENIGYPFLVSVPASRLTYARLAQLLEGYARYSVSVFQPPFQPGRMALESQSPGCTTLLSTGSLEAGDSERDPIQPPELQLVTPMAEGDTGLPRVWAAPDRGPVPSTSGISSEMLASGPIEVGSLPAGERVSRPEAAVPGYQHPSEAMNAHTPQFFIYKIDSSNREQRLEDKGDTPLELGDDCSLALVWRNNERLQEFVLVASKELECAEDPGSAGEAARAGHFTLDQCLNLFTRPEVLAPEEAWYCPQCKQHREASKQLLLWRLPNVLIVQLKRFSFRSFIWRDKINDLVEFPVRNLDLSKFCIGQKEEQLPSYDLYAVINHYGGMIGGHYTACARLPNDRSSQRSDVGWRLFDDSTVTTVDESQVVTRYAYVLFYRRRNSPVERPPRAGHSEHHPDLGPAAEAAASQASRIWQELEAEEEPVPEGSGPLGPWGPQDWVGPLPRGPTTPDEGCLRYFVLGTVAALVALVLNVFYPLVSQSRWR
# Outline: (§1)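 Labelled DUBs from HEK293T lysate were NeutrAvidin-enriched, digested with LysC and trypsin, and run by diaPASEF LC-MS/MS. Before that, each 495 µg sample in Tris/CHAPS/IGEPAL buffer with protease inhibitors was treated in triplicate with fragment at 200 µM or vehicle for 3 h, then with Biotin-Ahx-Ub-VS at 0.5 µM final for 1 h. Values are average log2 ratios of fragment over vehicle by unpaired t-test, based on global-median-normalised Spectronaut label-free quantities from proteins with ≥2 unique peptides.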
# USP24 = USP24 (UniProt Q9UPU5)
# Outline: as §1
# USP25 = biological target: T2, USP25 (UniProt Q9UHP3)
# T2 sequence (whole entry): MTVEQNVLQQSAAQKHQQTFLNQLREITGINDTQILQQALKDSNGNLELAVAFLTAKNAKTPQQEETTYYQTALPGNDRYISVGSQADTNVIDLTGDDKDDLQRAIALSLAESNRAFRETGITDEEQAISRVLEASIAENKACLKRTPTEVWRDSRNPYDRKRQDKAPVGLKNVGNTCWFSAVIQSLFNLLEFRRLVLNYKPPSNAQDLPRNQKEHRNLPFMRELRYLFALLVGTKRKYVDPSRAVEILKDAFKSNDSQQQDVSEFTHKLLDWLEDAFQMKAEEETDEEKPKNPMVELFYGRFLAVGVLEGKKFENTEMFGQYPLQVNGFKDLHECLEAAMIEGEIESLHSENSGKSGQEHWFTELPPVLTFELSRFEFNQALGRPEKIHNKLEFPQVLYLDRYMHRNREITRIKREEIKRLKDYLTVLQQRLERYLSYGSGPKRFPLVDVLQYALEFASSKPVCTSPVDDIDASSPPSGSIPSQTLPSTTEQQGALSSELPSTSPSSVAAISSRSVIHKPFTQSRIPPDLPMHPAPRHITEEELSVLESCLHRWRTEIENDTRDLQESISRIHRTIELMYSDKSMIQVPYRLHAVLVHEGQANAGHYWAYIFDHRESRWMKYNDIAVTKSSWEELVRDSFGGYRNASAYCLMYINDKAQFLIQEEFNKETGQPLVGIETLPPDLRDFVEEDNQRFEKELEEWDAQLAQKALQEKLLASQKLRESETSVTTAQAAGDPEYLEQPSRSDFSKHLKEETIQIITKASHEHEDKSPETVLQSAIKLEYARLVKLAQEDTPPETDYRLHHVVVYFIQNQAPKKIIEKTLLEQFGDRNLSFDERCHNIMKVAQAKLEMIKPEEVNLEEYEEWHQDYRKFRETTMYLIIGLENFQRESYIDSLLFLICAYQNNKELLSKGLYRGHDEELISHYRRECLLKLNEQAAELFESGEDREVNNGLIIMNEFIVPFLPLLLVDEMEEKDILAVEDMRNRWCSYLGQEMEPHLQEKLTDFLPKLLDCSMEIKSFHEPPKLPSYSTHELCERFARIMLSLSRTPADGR
# Outline: as §1
# USP28 = biological target: T3, USP28 (UniProt Q96RU2)
# T3 sequence (whole entry): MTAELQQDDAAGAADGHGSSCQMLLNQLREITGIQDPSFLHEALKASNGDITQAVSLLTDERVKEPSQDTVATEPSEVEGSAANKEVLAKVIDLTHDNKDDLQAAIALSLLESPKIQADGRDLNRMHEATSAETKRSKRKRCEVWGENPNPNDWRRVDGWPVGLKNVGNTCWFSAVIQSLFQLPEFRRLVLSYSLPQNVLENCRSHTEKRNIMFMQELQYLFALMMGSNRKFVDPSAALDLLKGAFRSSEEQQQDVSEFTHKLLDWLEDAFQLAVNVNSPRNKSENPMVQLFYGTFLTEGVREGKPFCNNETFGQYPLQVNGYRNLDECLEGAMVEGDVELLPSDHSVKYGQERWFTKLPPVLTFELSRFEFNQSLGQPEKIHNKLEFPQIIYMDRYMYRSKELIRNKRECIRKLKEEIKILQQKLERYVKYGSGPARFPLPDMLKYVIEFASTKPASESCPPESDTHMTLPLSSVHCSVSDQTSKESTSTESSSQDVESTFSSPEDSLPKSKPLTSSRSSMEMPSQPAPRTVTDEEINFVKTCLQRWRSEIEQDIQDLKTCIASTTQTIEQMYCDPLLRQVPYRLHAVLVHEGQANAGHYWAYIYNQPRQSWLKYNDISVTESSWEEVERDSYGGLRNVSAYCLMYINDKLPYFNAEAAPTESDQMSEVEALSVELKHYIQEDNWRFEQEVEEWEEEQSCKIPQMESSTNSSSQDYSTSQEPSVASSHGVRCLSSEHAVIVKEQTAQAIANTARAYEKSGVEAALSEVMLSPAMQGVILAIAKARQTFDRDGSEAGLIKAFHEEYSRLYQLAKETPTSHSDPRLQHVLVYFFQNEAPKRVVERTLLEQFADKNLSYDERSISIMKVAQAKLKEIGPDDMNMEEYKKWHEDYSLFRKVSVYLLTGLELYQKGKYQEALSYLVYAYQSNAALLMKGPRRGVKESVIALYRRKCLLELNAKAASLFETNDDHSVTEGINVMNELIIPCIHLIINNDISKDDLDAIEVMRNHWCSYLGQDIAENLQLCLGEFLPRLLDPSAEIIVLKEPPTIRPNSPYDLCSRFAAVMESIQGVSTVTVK
# Outline: as §1
# USP24, sequence (Q9UPU5 whole entry): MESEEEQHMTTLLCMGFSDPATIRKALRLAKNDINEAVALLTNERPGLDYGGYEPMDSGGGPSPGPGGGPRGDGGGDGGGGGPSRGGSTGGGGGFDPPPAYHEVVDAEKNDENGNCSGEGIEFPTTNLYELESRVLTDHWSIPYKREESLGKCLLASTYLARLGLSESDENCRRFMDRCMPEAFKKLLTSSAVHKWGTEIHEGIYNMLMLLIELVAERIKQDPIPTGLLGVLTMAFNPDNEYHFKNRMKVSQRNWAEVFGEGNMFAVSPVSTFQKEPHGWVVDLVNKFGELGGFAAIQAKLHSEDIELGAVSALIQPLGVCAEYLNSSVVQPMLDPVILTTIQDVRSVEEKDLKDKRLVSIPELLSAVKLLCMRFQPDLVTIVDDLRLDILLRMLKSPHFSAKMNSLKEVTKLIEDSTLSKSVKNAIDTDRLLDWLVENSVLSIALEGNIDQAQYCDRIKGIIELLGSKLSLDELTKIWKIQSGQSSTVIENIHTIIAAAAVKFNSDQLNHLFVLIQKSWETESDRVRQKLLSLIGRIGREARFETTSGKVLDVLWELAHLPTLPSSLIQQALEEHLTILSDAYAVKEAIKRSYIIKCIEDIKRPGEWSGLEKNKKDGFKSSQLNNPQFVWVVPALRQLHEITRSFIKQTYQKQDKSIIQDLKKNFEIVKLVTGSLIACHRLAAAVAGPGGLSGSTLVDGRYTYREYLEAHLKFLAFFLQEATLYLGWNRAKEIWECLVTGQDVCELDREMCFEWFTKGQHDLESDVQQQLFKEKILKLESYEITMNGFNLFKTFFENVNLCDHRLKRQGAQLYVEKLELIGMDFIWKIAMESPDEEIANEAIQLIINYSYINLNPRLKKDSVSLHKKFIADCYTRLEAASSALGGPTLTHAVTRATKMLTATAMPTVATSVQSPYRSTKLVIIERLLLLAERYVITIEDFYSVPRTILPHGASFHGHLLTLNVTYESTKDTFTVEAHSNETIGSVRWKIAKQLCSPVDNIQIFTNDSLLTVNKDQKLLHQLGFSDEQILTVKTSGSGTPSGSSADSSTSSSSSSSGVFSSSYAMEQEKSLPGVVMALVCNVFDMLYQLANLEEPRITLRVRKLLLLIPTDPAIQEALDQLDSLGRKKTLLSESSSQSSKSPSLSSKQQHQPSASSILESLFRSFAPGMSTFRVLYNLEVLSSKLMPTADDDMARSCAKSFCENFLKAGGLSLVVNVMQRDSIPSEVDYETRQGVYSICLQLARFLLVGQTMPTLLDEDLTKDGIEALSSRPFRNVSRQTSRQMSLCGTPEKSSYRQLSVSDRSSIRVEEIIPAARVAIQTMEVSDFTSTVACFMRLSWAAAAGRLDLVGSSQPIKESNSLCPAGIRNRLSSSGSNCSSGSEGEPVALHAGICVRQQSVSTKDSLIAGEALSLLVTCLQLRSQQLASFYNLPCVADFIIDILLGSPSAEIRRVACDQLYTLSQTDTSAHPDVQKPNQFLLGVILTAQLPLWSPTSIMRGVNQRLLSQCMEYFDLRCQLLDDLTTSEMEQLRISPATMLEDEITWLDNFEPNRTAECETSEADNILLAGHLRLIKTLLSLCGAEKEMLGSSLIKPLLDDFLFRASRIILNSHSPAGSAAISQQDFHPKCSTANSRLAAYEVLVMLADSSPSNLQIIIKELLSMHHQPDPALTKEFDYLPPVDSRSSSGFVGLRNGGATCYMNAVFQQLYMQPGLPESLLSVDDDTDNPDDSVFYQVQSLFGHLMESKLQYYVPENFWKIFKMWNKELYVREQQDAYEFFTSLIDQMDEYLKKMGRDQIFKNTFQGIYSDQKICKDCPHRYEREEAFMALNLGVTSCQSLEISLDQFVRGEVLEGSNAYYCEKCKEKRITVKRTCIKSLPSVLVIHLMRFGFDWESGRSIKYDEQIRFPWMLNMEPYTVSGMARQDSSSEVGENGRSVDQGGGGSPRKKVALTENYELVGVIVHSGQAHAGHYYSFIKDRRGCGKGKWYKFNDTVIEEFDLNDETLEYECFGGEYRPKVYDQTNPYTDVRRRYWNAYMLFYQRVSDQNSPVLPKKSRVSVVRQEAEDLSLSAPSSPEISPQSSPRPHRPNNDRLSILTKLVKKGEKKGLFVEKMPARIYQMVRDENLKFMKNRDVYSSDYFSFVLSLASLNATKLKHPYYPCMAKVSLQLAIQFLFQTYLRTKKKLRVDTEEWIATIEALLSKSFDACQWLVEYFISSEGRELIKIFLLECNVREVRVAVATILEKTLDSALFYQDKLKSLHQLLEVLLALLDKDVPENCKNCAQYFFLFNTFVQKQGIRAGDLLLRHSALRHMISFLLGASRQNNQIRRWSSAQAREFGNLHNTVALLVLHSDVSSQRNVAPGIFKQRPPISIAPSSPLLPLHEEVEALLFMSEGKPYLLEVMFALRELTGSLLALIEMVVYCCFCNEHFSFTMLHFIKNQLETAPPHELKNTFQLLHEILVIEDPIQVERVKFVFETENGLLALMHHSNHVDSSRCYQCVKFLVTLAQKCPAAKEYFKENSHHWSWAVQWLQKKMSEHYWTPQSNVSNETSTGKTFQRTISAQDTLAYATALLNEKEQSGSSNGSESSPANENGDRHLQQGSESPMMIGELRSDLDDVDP
smiles,measurement,setting,value
O=C(CCl)N1CCN(c2nc3ccccc3o2)CC1,log2 ratio of Biotin-Ahx-Ub-VS probe labelling,USP19,-0.702
same,log2 ratio of Biotin-Ahx-Ub-VS probe labelling,USP24,-1.3 (active)
same,log2 ratio of Biotin-Ahx-Ub-VS probe labelling,USP25,-0.53
same,log2 ratio of Biotin-Ahx-Ub-VS probe labelling,USP28,-0.6
